# In the library only some 19% were active in any assay of this set; here they are far more common.
# TDP1 cell CPT: DT40-hTDP1 cell growth loss with CPT; chicken DT40 Tdp1-/-;hTDP1 cells + 20 nM CPT, ATP luminescence, 48 h; Potency, µM (titrated, usually from 46.2 µM), without a hit: top-dose activity change, negative = growth inhibition, usual class: inhibitors; 420,000 tested, 12% active; note: potency is the fitted concentration of half-maximal effect; % is set by controls: 0 for no effect and ±100 for the full control effect; nearly all actives have a fitted effect of over 55% in size
#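 Cell growth measured by CellTiter-Glo luminescence after a minimum 48 h, 37 C compound exposure with 20 nM CPT in Tdp1-knockout DT40 cells stably expressing hTDP1, seeded 400/well; qHTS titration format.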
# IL1B secr inh: inflammasome signaling inhibition, IL-1 beta readout | activity change, % at 57.5 µM | THP-1 LPS/ATP IL-1B secretion, AlphaLISA, 16 h; active compounds read low | 360,000 tested, 4.7% active | AID 743279; in the data active = activity change below about -50%; inconclusive = mostly about -30% to -49%; note: % is set by controls: 0 for no effect and ±100 for the full control effect
#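 THP-1 cells pretreated 1 hr with compounds (up to 57.5 uM final), then stimulated with LPS (250 ng/mL final) plus ATP (1.25 mM final); secreted IL-1B measured by AlphaLISA after 16 hr, decreased signal indicating inhibition.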
# TDP1 cell noCPT: qHTS for Inhibitors of human tyrosyl-DNA phosphodiesterase 1 (TDP1): qHTS in cells in absence of CPT | DT40 Tdp1-/- hTDP1 cells, no CPT, ATP luminescence, 48 h | Potency, µM (titrated, usually from 46.2 µM), for inactives: top-dose activity change, negative = growth inhibition, most hits filed as inhibitors | 420,000 tested, 15% active; note: potency is the fitted concentration of half-maximal effect; % is set by controls: 0 for no effect and ±100 for the full control effect; nearly all actives have a fitted effect of over 55% in size
#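 Growth of hTDP1-complemented DT40 Tdp1-knockout cells is measured by ATP luminescence after at least 48 hr compound exposure at 37 °C, with DMSO substituting for the 20 nM CPT used in the parallel screen.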
# TDP1 block: inhibitors of human tyrosyl-DNA phosphodiesterase TDP1 | Potency, µM (highest dose often 130 µM), without a hit: top-dose activity change, negative = inhibition, actives largely listed as inhibitors | recombinant TDP1, AlphaScreen DNA substrate cleavage | 350,000 tested, 0.28% active | Q9NUW8; note: potency is the fitted concentration of half-maximal effect; % is set by controls: 0 for no effect and ±100 for the full control effect; nearly all actives have a fitted effect of over 40% in size
# Target sequence (Q9NUW8 whole entry, looked up): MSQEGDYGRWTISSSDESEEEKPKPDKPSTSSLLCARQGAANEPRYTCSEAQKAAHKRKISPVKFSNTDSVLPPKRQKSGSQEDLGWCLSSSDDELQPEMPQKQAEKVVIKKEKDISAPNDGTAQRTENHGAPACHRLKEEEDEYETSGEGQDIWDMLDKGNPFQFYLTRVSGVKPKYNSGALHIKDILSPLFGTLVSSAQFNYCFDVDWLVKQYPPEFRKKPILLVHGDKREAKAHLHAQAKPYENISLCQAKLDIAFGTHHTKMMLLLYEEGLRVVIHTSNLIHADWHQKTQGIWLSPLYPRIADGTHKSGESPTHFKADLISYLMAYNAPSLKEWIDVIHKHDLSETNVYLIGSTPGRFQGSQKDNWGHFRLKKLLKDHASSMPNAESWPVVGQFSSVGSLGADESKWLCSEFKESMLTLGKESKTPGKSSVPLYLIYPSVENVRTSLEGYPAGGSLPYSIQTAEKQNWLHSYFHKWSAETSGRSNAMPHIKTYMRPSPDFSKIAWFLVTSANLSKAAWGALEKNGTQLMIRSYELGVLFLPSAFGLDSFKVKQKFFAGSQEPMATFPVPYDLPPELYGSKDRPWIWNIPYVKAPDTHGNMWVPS
#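 Enzyme-compound mixtures sat 15 min at room temperature, followed by a 5 min reaction with 15 nM final substrate and 10 min with AlphaScreen beads. Recombinant human Tdp1 was used at 1 nM final.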
# TGFb inhibitor: inhibitors of TGF-b signaling. HepG2 CAGA-GFP TGF-b/SMAD3 reporter, GFP fluorescence, 18 h; TGF-beta stimulated, 500 pg/mL final. Potency, µM (top dose mostly 46.1 µM), inactives show top-dose activity, negative = inhibition, most hits filed as inhibitors. 410,000 tested, 1.2% active; note: potency is the fitted concentration of half-maximal effect; % is set by controls: 0 for no effect and ±100 for the full control effect; nearly all actives have a fitted effect of over 65% in size
#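 First, reporter cells (HEPG2 CAGA-GFP) rested 2 h at 37 degrees C. Next, compounds were pinned in and TGF-beta added to 500 pg/mL final. After 18 h, GFP was imaged per cell and summed per well.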
# HepG2 viability: counter-screen for TGF-b inhibitors: cytotoxicity in HepG2 cells; HepG2 CAGA-GFP viability, ATP luminescence, 18 h; Potency, µM (series often up to 46.1 µM), without a hit: at the highest dose activity change, negative = cytotoxicity, most hits filed as cytotoxic; 410,000 tested, 0.76% active; note: potency is the fitted concentration of half-maximal effect
#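 CellTiter-Glo luminescence gave cytotoxicity after 18 hours at 37 degrees C. The cells were HepG2 CAGA-GFP in 1% FBS DMEM, stimulated with 500 pg/mL TGF-beta after compound addition. %Activity was normalised to no-cell wells (complete cell-killing) and DMSO (no toxicity), and curves were fitted and classified.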
# * marks the source's active call; other numbers are inactive results; ? = inconclusive; / = no result shown; ! = a repeat was not active; [ ] = another dose, or the depositor's remark. Unless noted, calls come from the whole dose curve; as a rule, active = well fitted curve in the direction sought with a large enough effect; inconclusive = small, poorly fitted or top-dose-only effect, or another doubt; inactive = no such curve, though single readings can be large; an effect the other way counts as inactive or inconclusive.
SMILES,TDP1 cell CPT,IL1B secr inh,TDP1 cell noCPT,TDP1 block,TGFb inhibitor,HepG2 viability
COc1ccc(NC(=O)CSc2cc(C)nc3c(-c4ccccc4)cnn23)cc1,25%,20,?,5%,-13%,19%
COc1ccccc1-c1sc2ccccc2c1-c1ccccc1OC,?,0,?,-3%,11%,-4%
CCc1ccc2c(c1)NC(c1ccc(C)cc1)=NC(c1cccs1)=N2,?,/,26µM*,12%,?,-93%
Cc1ccc2c(c1)cc1c(=O)n(Cc3ccc(Cl)cc3)nc(C)n12,-19%,/,-12%,0%,-22%,-2%
COc1cc(-c2noc(C)c2C#CCO)cc(OC)c1OC,?,-9,13µM*!,/,12%,-17%
Cc1ccc2nc(-c3cc(NC(=O)c4ccc5c(c4)OCCO5)ccc3Cl)oc2c1,?,/,16µM*,3%,-1%,-22%
CC(=O)c1ccc(NC(=O)/C=C/c2ccc(C)o2)cc1,15µM*,/,?,4%,-7%,-29%
COc1cc2c(cc1OC)-c1c(OC)c(OC)cc3ccnc(c13)C2=O,4.1µM*,?,4.1µM*,12%[56.1 µM],12%,-27%
CC1(O)CC2C(CC1O)C2(C)C (configuration not stated),-3%,/,-37%,9%[56.1 µM],/,/
Cc1ccc(-n2nc3c(N4CCC(C(=O)NC5CCCCC5)CC4)nnc(C)c3c2C)cc1,?,/,12µM*,3%,?,-11%
Cn1c(/N=C/c2c(O)ccc3ccccc23)nc2ccccc21,3.3µM*,31,5.8µM*,-6%,-15%,-35%
CCOC(=O)N1CCN(C(=O)c2ccc3c(=O)n(-c4ccccc4F)c(=S)[nH]c3c2)CC1,-17%,56,-6%,4%,2%,7%
CCc1ccc(CNC(=O)c2cnc3sc(N4CCCCC4)nn3c2=O)cc1,-21%,/,-16%,-8%,-4%,-4%
COc1ccc(C(=O)[C@]2(C)C=C(c3ccc(OC)cc3)[C@H](C)C2)cc1,/,/,/,-4%,/,/
CCOC(=O)C1(Cc2cccc(F)c2)CCN(Cc2cn(CC)nc2C)CC1,1%,-20,?,/,-10%,-20%
CCOC(=O)N1CCN(C(=O)C[C@@H]2C[C@@]3(C(=O)OC)CCCCC=C3N(Cc3ccc(Cl)cc3Cl)C2=O)CC1,21µM*,/,12µM*,/,/,/
CC(=O)N(C)c1ccc(NC(=O)Nc2ccc(C)c(C)c2)cc1,?,?,18µM*,/,-7%,-8%
COc1ccccc1-n1c(-c2ccccc2)c[n+]2c1CCc1ccccc1-2,0.33µM*,-99*!,0.013µM*,5%,13µM*,-21%
Cc1ccc(S(=O)(=O)c2nnn3c2nc(NC(C)C)c2sccc23)cc1,-11%,/,-19%,0%,10µM*,16µM*
COCCCNC(=O)Nc1cc(C(=O)NCc2ccc(OC)cc2)ccc1N1CCCC1,-21%,/,-26%,-6%,18%,-6%
CC1(C(=O)NC2CCCC2)CCC(=O)N1CCc1c[nH]c2ccccc12 (configuration not stated),-4%,-16,-16%,/,-2%,-5%
CCOC(=O)C1CN(S(=O)(=O)c2ccc(OC)cc2)c2cc(CC(=O)OC)ccc2O1 (configuration not stated),?,16,-27%,7%,-27%,-7%
CC(=O)n1cc(N(C(=O)CCl)c2ccc(Cl)cc2)c2ccccc21,1.5µM*,0,1.3µM*,/,?,7.9µM*
Cc1cccc2sc(NC(=O)C3CCN(S(=O)(=O)c4cc([N+](=O)[O-])ccc4Cl)CC3)nc12,18µM*,-76*,16µM*,-3%,-20%,-16%
COc1ccc2[nH]cc(C(=O)CN3CCCCC3C)c2c1 (configuration not stated),/,/,/,-1%,/,/
SMILES,TDP1 cell CPT,IL1B secr inh,TDP1 cell noCPT,TDP1 block,TGFb inhibitor,HepG2 viability
Cc1oc2c(c1C(=O)Nc1ccc(OC(F)(F)F)cc1)C1=NCCN1C=N2,-2%,/,-3%,10%,6%,-16%
C=CCOc1ccc2c(c1)C(=NO)c1cc(OCC=C)ccc1-2,?,?,23µM*,2%,?,-37%
COc1ccc(C)cc1Nc1n[n+](-c2ccccc2)c(-c2ccc(SC)cc2)s1,18µM*,8,15µM*,/,-20%,-20%
O=C(C1COc2ccccc2O1)N1CCN(c2ccc([N+](=O)[O-])cc2)CC1 (configuration not stated),?,-84*,21µM*,-15%,-27%,-10%
CCc1ccc(NC(=O)CC2C(=O)N(c3ccc(Cl)cc3)C(=O)N2Cc2cccs2)cc1 (configuration not stated),4.6µM*,/,4.1µM*,3%,?,-37%
CN1C(=O)Cc2cc(S(=O)(=O)NCc3ccccc3Cl)ccc21,?,/,?,7%,-24%,3%
Cc1noc(C)c1C(=O)N1CCC2(CCCN(C(=O)Nc3cccc(C#N)c3)C2)CC1,-3%,/,-18%,/,/,/
O=C(C[n+]1cccc(C(=O)N/N=C/c2ccc(Br)cc2)c1)c1ccccc1,-1%,-5,-11%,4%,9%,0%
CCS(=O)(=O)c1nc(S(=O)(=O)c2ccc(Cl)cc2)c(NCCN2CCOCC2)s1,-11%,-1,2%,4%,0%,-2%
CCOc1ccc(CCNC(=O)COC(=O)COc2ccc(Br)cc2)cc1OCC,0%,10,8%,2%,12%,36%
Cc1c(Cl)cccc1NC(=O)N1CCCN(c2nc(-c3ccccc3)ns2)CC1,?,-61*,?,3%,-22%,7%
CCC(C)(C)c1ccc(OCCCC[n+]2ccc(C)cc2)c(C(C)(C)CC)c1,2.3µM*,-95*,1.2µM*,4%,16µM*,13µM*
CCc1ccc2nc(NC(=O)C3CSC4(C)CCC(=O)N34)sc2c1 (configuration not stated),-28%,-55*,?,/,-10%,4%
C=C1C(=C/C=C2\CCC[C@]3(C)[C@@H]([C@H](C)/C=C/[C@@H](O)C4CC4)CC[C@@H]23)C[C@@H](O)C[C@@H]1O,24µM*,/,27µM*,/,/,/
